# Measured values published in PubChem BioAssay.
# Calls of active or inactive are those of the source.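 Rule for the calls: active = inhibition above 20% together with a positive visual image hit; inconclusive = visual image hit but inhibition not above 20%; inactive = no visual image hit.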
# Assay: inhibitors of TNFa-induced NFkB p65 translocation, primary screen, imaging, HUVEC, MLSMR starter and 10KST1 sets (AID 438);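 note: compound added about 3h40 before a 20 min TNFalpha stimulation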;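 for inhibition: signal is the nuclear over cytoplasmic p65 intensity ratio per well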
# Details: HUVEC TNFa-induced p65 nuclear translocation; cell count: measured here: nuclei count (cytotoxicity indicator), at 2.08 µM; inhibition: at 2 µM, stronger effect = higher value, 0% TNFa-plus-vehicle, 100% no-TNFa wells
SMILES,inhibition,cell count
CCCCn1c(SCC(=O)N2CC(=O)Nc3ccccc32)nnc1-c1ccoc1C,-7.7% (inactive),494
CC(Sc1nc(-c2ccccc2)cc(C(F)(F)F)n1)C(=O)N1CCC(C(N)=O)CC1 (stereo not drawn),7.2% (inactive),446
CCOc1ccc(N2CC(C(=O)Nc3cccc(C)c3C)CC2=O)cc1 (stereo not drawn),0.6% (inactive),694
CCC(=O)Nc1ccc(NC(=O)c2cccc(OC)c2)nc1,-7.5% (inactive),742
CCOC(=O)Cc1nnc2c(Nc3ccccc3F)nc3nonc3n12,-9.1% (inactive),631
Cc1cccc(N2CCN(C(=O)C3CCCN(S(=O)(=O)c4c(C)noc4C)C3)CC2)c1C (stereo not drawn),-2.3% (inactive),599
COc1ccc(N2CCN(Cc3nc(-c4ccc(Cl)cc4Cl)no3)CC2)cc1,-0.7% (inactive),596
Cc1cc(C(F)(F)F)nn1Cc1ccc(C(=O)NCc2ccco2)o1,-2.1% (inactive),597
C/C=C/c1ccc(OCCn2cncn2)c(OC)c1,-6.6% (inactive),746
Cc1cnc(C(=O)Nc2nnc(C(C)C)s2)cn1,-8.8% (inactive),569
Cc1nc2scc(-c3cccs3)c2c(=O)n1-n1cccc1,10.6% (inactive),506
COc1ccc(-c2nc(CSCC(=O)N3CCN(c4cccc(C)c4)C(C)C3)c(C)o2)cc1OC (stereo not drawn),2.3% (inactive),549
O=C(OCC(=O)c1ccccc1Br)c1ccccn1,2.7% (inactive),308
CCCN(Cc1cc2ccc(C)cc2[nH]c1=O)C(=O)c1cccnc1,2.6% (inactive),779
CCOC(=O)C(CC)Sc1nc2c(c(=O)[nH]c(=O)n2C)n1C/C=C(/C)Cl (stereo not drawn),-12.9% (inactive),775
Cc1cc(C)n(C2=NS(=O)(=O)c3ccccc32)n1,-2.4% (inactive),343
Cc1nnc(SCc2ccccc2F)n1NCc1cccs1,-3.9% (inactive),767
Cc1nc2ccc(Br)cn2c1NC(C)(C)C,12.8% (inactive),209
Cc1cc(NCCN2CCCCC2)n2c(nc3ccccc32)c1C#N,-10.5% (inactive),624
CC(NS(=O)(=O)c1ccc(F)cc1)C(c1cccs1)N1CCN(C)CC1 (stereo not drawn),-3.7% (inactive),390
COC(=O)Cn1c(CN2CCN(c3ccccc3F)CC2)nc2c1c(=O)n(C)c(=O)n2C,-1.4% (inactive),633
COc1ccc(CCNC(=O)c2cnc3scc(C)n3c2=O)cc1OC,-5.3% (inactive),573
CCn1c(SCc2cccc(C(F)(F)F)c2)nnc1-c1ccco1,4.8% (inactive),616
COc1ccc(-n2c(SCC(=O)N3CCCCC3C)nnc2-c2cccnc2)cc1 (stereo not drawn),-12.2% (inactive),584
